# Tau FP inhib: qHTS for Inhibitors of Tau Fibril Formation, Fluorescence Polarization; K18 P301L tau heparin fibrillization, Alexa594 FP, 6 h; Potency, µM (doses to about 57.7 µM), for inactives: top-dose activity, negative = inhibition, actives largely listed as inhibitors; hit rate 0.39% among 280,000; AID 1468, 2008; further: nearly all actives have a fitted effect of over 55% in size
#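 FP of Alexa 594-tau after heparin (20 uM) induction. Substrate: human K18 P301L, 15 uM unlabeled, 0.24 uM labeled. Buffer 100 mM sodium acetate pH 7. 6 hr, 37 C.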
# Tau fluor cs: Counterscreen qHTS for Inhibitors of Tau Fibril Formation, Fluorescence Polarization | AID 1463, 2008 | hit rate 0.93% among 280,000 | tau K18 P301L Alexa594 fluorescence, heparin fibrillization | Potency, µM (top dose mostly 57.7 µM), for inactives: top-dose activity change, negative = decrease; further: nearly all actives have a fitted effect of over 55% in size
#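 Human K18 P301L tau (15 uM unlabeled plus 0.24 uM Alexa 594-labeled, final) in 100 mM sodium acetate pH 7 was mixed with compound and 20 uM heparin and incubated 6 hr at 37 C.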
# JMJD2E inh: qHTS Assay for Inhibitors of Human Jumonji Domain Containing 2E (JMJD2E). AID 2147, 2009. JMJD2E catalytic domain, FDH-coupled NADH fluorescence (FDH is formaldehyde dehydrogenase). hit rate 1.6% among 230,000. Lysine-specific demethylase 4E (Homo sapiens), B2RXH2. Potency, µM (top dose mostly 57.1 µM), for the others: at the top dose activity change, negative = inhibition, most hits filed as inhibitors; active means well fitted inhibition curve with a large enough effect, not every such curve was filed as active; inconclusive means small, poorly fitted or top-dose-only effect, or another doubt; inactive means no such curve, though single readings can be large or run the other way;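 further: 0% = wells with enzyme and -100% = buffer wells without enzyme; nearly all actives have a fitted effect of over 50% in size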
# Target sequence (B2RXH2 1-337 limits assumed): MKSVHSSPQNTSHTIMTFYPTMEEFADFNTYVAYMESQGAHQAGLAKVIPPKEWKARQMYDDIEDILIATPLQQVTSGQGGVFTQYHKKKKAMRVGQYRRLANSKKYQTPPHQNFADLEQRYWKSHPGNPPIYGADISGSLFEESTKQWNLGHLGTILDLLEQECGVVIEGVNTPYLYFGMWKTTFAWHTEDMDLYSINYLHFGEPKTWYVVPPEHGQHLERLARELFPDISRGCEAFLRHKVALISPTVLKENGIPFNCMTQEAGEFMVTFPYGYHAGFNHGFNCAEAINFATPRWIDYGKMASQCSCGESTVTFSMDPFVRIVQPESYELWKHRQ
# GoLoco inh red: qHTS Assay for Inhibitors of RGS12 GoLoco Motif Activity (Red Fluorophore). Gai1:RGS12 GoLoco peptide FP, rhodamine, 10 min. Potency, µM (top dose mostly 61.6 µM), without a hit: top-dose activity, negative = inhibition, actives largely listed as inhibitors. Guanine nucleotide-binding protein G(i) subunit alpha-1 (Homo sapiens), P63096. hit rate 0.44% among 230,000. AID 880, 2007; active means well fitted inhibition curve with a large enough effect, not every such curve was filed as active; inactive means no such curve, though single readings can be large or run the other way; further: nearly all actives have a fitted effect of over 30% in size
# Target sequence (P63096 whole entry, looked up): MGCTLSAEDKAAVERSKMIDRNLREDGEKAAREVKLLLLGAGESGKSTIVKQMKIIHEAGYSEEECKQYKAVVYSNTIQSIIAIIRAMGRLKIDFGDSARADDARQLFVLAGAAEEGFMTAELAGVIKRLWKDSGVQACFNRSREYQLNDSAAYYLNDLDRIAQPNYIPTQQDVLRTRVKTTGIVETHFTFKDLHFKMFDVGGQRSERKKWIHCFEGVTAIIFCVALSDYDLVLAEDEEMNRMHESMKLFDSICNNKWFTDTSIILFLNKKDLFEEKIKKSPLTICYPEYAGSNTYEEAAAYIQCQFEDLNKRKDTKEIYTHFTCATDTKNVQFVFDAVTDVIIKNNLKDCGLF
# Tau fibril ThT: qHTS for Inhibitors of Tau Fibril Formation, Thioflavin T Binding. hit rate 2.1% among 270,000. AID 1460, 2008. Potency, µM (series often up to 57.4 µM), for the others: top-dose activity, negative = inhibition, usual class: inhibitors. recombinant tau K18 P301L, heparin-induced fibrillization, ThT fluorescence. Microtubule-associated protein tau (Homo sapiens), P10636; further: nearly all actives have a fitted effect of over 55% in size
#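 ThT emission at 510 nm, taken 1 hr after adding 30 uM dye, quantifies aggregates formed when 20 uM heparin acts on human tau K18 P301L for 6 hr at 37 C.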
# Active calls of the source: *; u = inconclusive; x = not tested or not shown; [ ] = another dose, or the depositor's remark. An excerpt weighted towards active compounds, which were near 3.4% of everything screened. Unless noted, the call rests on the fitted dose curve; in most records, active means well fitted curve in the direction sought with a large enough effect; inconclusive means small, poorly fitted or top-dose-only effect, or another doubt; inactive means no such curve, though single readings can be large; an effect the other way counts as inactive or inconclusive. Unless noted, on the % scale 0 is the no-effect control and ±100 the full control effect; potency means the concentration at half of the fitted maximal effect.
SMILES,Tau FP inhib,Tau fluor cs,JMJD2E inh,GoLoco inh red,Tau fibril ThT
CCc1ccc(NC(=O)c2ccc3c(c2)c(C)c(C)n3Cc2ccccc2)cc1,-1.1%,-11.0%,x,x,1.3%
O=C1NCC(O)=C1C=NCCCO,-2.1%,0.1%,6.3%,2.8%,4.5%
COC(=O)c1ccc(OC)c(Cn2c(=O)n(-c3cccc(Cl)c3)c(=O)c3c4c(sc32)CN(C(C)=O)CC4)c1,5.8%,-6.5%,x,x,-6.6%
COc1ccc(NC(=O)Nc2cccs2)cc1OC,1.6%,u,u,9.2%,15.8µM*
CCOC(=O)C(C(C)=O)c1c(Br)c(O)c(O)c2c(C(=O)c3ccc(C)cc3)coc12 (centres undefined),4.9%,-12.4%,25.1µM*,-34.6%,u
Oc1ccccc1-c1nc(NCc2cccnc2)c2ccccc2n1,u,u,4.8%,4.1%,-14.8%
CCc1ccccc1N(CC)C(=O)C(=O)Nc1ccc2nc3n(c(=O)c2c1)CCCCC3,u,-14.3%,x,x,-6.0%
CNC(=S)N=Nc1c(O)[nH]c2ccccc12,-15.5%,-17.7%,5.2%,0.4%,u
COc1ccc(-c2cc(=O)c3c(O)cc(O)c(-c4cc(-c5cc(=O)c6c(O)cc(O)cc6o5)ccc4OC)c3o2)cc1,17.8µM*,-29.8%,-14.8%,1.1%,-11.8%
COc1ccc(NC(=O)c2c(Nc3ccccc3)sc(C(=O)c3ccc(F)cc3)c2N)cc1,3.0%,u,38.8%,-11.8%,11.2µM*
O=C(Nc1ccc(O)c2c(=O)cc(-c3ccccc3Cl)oc12)c1ccc(Br)cc1,4.6%,-18.1%,x,6.3%,14.1µM*
Cc1ccsc1C=Nc1ccc(O)cc1,11.2µM*,u,3.2%,-38.1%,3.55µM*
CC(=O)Nc1ccc(-c2csc(NC(=O)c3ccc(C)o3)n2)cc1,5.8%,u,-5.7%,9.7%,u
Cc1cc(=O)oc2cc(OCC(=O)N/N=C/c3cc([N+](=O)[O-])ccc3O)ccc12,-7.4%,-19.3%,u,14.1%,3.55µM*
CCOC(=O)Nc1ccc(NCc2ccc(F)cc2)nc1N,u,u,u,-18.9%,17.8µM*
Cc1ccc(CCCOC(=O)C[N+]2(C)CCOCC2)cc1,0.9%,-3.2%,-2.2%,10µM*,-2.9%
O=C(O)CC1S/C(=N\N=C/c2ccccc2)N(c2ccc(O)cc2)C1=O (centres undefined),u,-27.6%,-5.0%,x,-10.5%
Cc1ccc(C)c(N2CCN(C(=O)C3CCCN(S(=O)(=O)c4ccc5c(c4)oc(=O)n5C)C3)CC2)c1 (centres undefined),-0.7%,-10.7%,x,x,1.8%
Cc1cccc(Cn2c(CNS(=O)(=O)c3ccc(C(C)C)cc3)nc3cccnc32)c1,-13.1%,-15.9%,x,x,-4.8%
CCOC(=O)C1=C(C)NC(=O)CC1c1cc2c(cc1[N+](=O)[O-])OCO2 (centres undefined),u,u,u,-35.2%,22.4µM*
O=C(Nc1cccc(C(F)(F)F)c1)c1cccnc1NCCc1ccccc1,14.1µM*,u,6.4%,-8.6%,1.2%
Cc1nc2c(-c3ccc(F)cc3)c(C)nn2c(C)c1CCC(=O)NCc1cccc(Cl)c1,-7.2%,-15.6%,x,x,-0.4%
CCOc1ccc(-n2c(=O)c3c(C)c(C)sc3n(CC(=O)c3ccccc3)c2=O)cc1,-5.2%,-19.1%,x,x,-11.2%
CN(C)c1ccc(-c2ccc3ncnc(NCc4ccccc4)c3c2)cc1,u,10µM*[quencher],u,-0.6%,u
Fc1ccc(Nc2ccc3ccccc3n2)c(F)c1,9.5%,-21.1%,22.4µM*,-1.6%,-5.2%
SMILES,Tau FP inhib,Tau fluor cs,JMJD2E inh,GoLoco inh red,Tau fibril ThT
CN1CCN(Cc2cc(COCc3ccccc3)c3cccnc3c2O)CC1,13.4%,-15.9%,8.91µM*,0.8%,u
CCN(CC)c1ccc(NS(=O)(=O)c2cc(-c3onc(C)c3C)ccc2OC)c(C)c1,16.9%,u,x,x,3.4%
C=C(C)COc1ccc(-c2[nH]ncc2-c2ccc(Br)cc2)c(O)c1,28.2µM*,10µM*[quencher],20.0%,1.2%,u
CCN(c1ncnc2c1cnn2-c1cc(Cl)ccc1C)C1CCCCC1,1.8%,-0.3%,x,x,-3.6%
CN1CCC(=C2c3ccccc3C(O)c3ccccc32)CC1 (centres undefined),3.9%,-13.3%,5.1%,9.7%,x
Cc1ccc(OCC(=O)NCC(c2ccc(Cl)cc2)N2CCCCC2)cc1 (centres undefined),6.7%,-2.7%,x,x,-4.6%
O=C(CSc1nnnn1-c1ccc(F)cc1)c1ccc(O)c(O)c1,8.0%,u,28.2µM*,-2.7%,u
Cc1ccc(N=C2NC(=O)/C(=C/c3cccn3C)S2)c(C)c1,9.7%,-3.4%,-17.8%,6.5%,u
COC(=O)c1c(-c2cccs2)csc1NC(=O)COc1ccc(C(C)C)cc1,u,-17.0%,x,x,28.2µM*
COc1cc(C2CC(=O)n3c(nc4ccccc43)S2)cc(OC)c1OC (centres undefined),-1.1%,-2.2%,u,8.1%,-2.4%
CCCC(Oc1ccc(Br)cc1)c1nc2c3cc(OC)c(OC)cc3nc(=S)n2[nH]1 (centres undefined),u,15.8µM*[quencher],-5.7%,3.8%,-6.5%
Cc1ccc2oc(-c3ccccc3C(=O)O)cc(=O)c2c1,2.0%,6.2%,u,5.6%,-5.8%
CC(=O)Nc1ccc(-c2csc(NNC(=O)c3ccc(C)cc3)n2)cc1,u,u,-25.9%,19.9%,11.2µM*
CCOc1ccc(CNC(=O)CCn2c(=O)c3cccn3c3ccc(F)cc32)cc1,2.1%,2.4%,x,x,6.9%
COc1ccc2oc(=O)c(C(=O)NCCc3c(C)[nH]c4c(C)cccc34)cc2c1,11.4%,15.8µM*[quencher],x,x,u
Cc1ccccc1-c1cc(C(=O)Nc2sc(C)c(C)c2C(N)=O)c2ccccc2n1,u,u,-9.7%,31.6%,22.4µM*
c1ccc(Cn2nc(-c3ccccc3)nc2-c2ccccc2)cc1,-2.8%,-17.9%,-6.1%,0.8%,-7.3%
CCC(CC)C1C(C#N)=C(N)Oc2cc(C)oc(=O)c21 (centres undefined),-2.3%,-7.2%,0.3%,4.9%,-9.4%
Cc1ccc(/C=C/C(=O)c2c(C)cc(C)[nH]c2=O)cc1,5.4%,-2.1%,12.1%,9.3%,-11.2%
Cc1ccc(Cl)cc1N1CCN(c2cccc[n+]2C)CC1,-4.0%,6.8%,-13.9%,-62.3%,3.5%
CCn1c(C)nc2cc(C(=O)N/N=C/c3cccc(O)c3O)ccc21,0.3%,-19.0%,3.55µM*,109.2%,u
Cc1ccc(C(=O)Nc2ccccc2)cc1S(=O)(=O)Nc1ccc(Br)cc1,15.8µM*,u,x,x,3.9%
